# Laboratory results: PubChem BioAssay (EPA / NIEHS)
# Results filed as inconclusive are left out. Calls of active or inactive are those of the source. Rule for the calls: active = hit-call score of the fitted dose curve at least 0.9, where 1 is the maximum; inconclusive = response in the unintended direction; inactive = score below 0.9.
# Tests used:
# [1] = biological target: rat Acetylcholinesterase (AChE), Ache (gene 83817) (UniProt P37136); test: NVS_ENZ_rAChE: NovaScreen (NVS) Enzymatic Assay for rat Acetylcholinesterase (AChE) (AID 2283233)
# Summary of the method: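 Compounds first screened at 25 uM in duplicate, then those passing threshold tested in concentration series up to 50 uM, against AChE from rat brain membranes. Enzyme activity read by absorbance at 0.33 h; inhibition scored versus DMSO.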
# [2] = system: rat Monoamine Oxidase, MAO-A, Central (MAOAC), gene 29253; test: NVS_ENZ_rMAOAC: NovaScreen (NVS) Enzymatic Assay for rat Monoamine Oxidase, MAO-A, Central (MAOAC) (AID 2283243);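 note: potency refers to inhibition seen as signal drop below DMSO baseline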
# Summary of the method: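 Single-concentration duplicate testing at 25 uM, then concentration-response for actives, in a lysate-based radiodetection MAO-A activity assay from rat brain. Enzyme activity measured 1.5 hours post-dosing; DMSO served as negative control and baseline.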
# [3] = biological target: rat Constitutive Nitric Oxide Synthase (CNOS), Nos1 (gene 24598) (UniProt P29476); test: NVS_ENZ_rCNOS: NovaScreen (NVS) Enzymatic Assay for rat Constitutive Nitric Oxide Synthase (CNOS) (AID 2283236)
# Summary of the method: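 Single 25 uM duplicate screen, then concentration series to 50 uM for chemicals meeting threshold. Rat brain membrane-derived CNOS activity detected radiometrically by filtration and scintillation counting, 1 h after compound addition; DMSO as baseline.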
# [4] = biological target: sheep Cyclooxygenase-1 (Cox1), PTGS1 (gene 443551) (UniProt P05979); test: NVS_ENZ_oCOX1: NovaScreen (NVS) Enzymatic Assay for sheep Cyclooxygenase-1 (Cox1) (AID 2283239);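 note: actives reduce cyclooxygenase activity so potencies are for inhibitors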
# Summary of the method: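 Native ovine seminal vesicle protein serves as enzyme source in this biochemical assay. Colorimetric signal is recorded 0.66 h after chemical addition, and decreases versus the DMSO control define activity.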
# [5] = biological target: rat Monoamine Oxidase, MAO-B, Central (MAOBC), Maob (gene 25750) (UniProt P19643); test: NVS_ENZ_rMAOBC: NovaScreen (NVS) Enzymatic Assay for rat Monoamine Oxidase, MAO-B, Central (MAOBC) (AID 2283238)
# Summary of the method: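 Here MAO-B activity in rat brain preparations is quantified radiometrically, counts taken at 1.17 hours. Concentration-response runs reach 50 uM, with plate controls, and values are fitted as loss of signal from the DMSO baseline.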
# [6] = biological target: rat Monoamine Oxidase, MAO-B, Peripheral (MAOBP), Maob (gene 25750) (UniProt P19643); test: NVS_ENZ_rMAOBP: NovaScreen (NVS) Enzymatic Assay for rat Monoamine Oxidase, MAO-B, Peripheral (MAOBP) (AID 2283242)
# [7] = biological target: rat Adenylate Cyclase, Forskolin Stimulated, Adcy5 (gene 64532) (UniProt Q04400); test: NVS_ENZ_rACFSKBinding: NovaScreen (NVS) Enzymatic Assay for rat Adenylate Cyclase, Forskolin Stimulated (AID 2283232)
# Summary of the method: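 Chemicals were first tested at 25 uM in duplicate, then hits run as concentration series with top concentration 50 uM. Enzyme source was rat forebrain membranes; radiometric filter read-out after 1 h, referenced to DMSO.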
# [8] = biological target: Adenosine receptor A1 (Bos taurus) (UniProt P28190); test: NVS_GPCR_bAdoR_NonSelective: NovaScreen (NVS) G Protein-Coupled Receptor Assay for bovine Adenosine Receptor (AdoR), Non-selective Binding (AID 2283244)
# Summary of the method: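 Cell-free binding with membranes from bovine striatum: radioligand displaced by test chemical, read after 1 h by filtration and scintillation. Single-point 25 uM duplicate primary, 50 uM top concentration in follow-up curves, DMSO baseline.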
# [9] = biological target: human Serotonin, 5-Hydroxytryptamine Receptor 2A (5HT2A), HTR2A (gene 3356) (UniProt P28223); test: NVS_GPCR_h5HT2A: NovaScreen (NVS) G Protein-Coupled Receptor Assay for human Serotonin, 5-Hydroxytryptamine Receptor 2A (5HT2A) (AID 2283249)
# Summary of the method: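 Radioligand displacement on human cortex tissue extract, counted by filtration and scintillation 1.5 h post-dosing. Initial single-concentration screen at 25 uM in duplicate, concentration series in follow-up; DMSO as baseline.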
# [10] = biological target: guinea pig Opioid, Kappa 1 Receptor (OpiateK), OPRK1 (gene 100135587) (UniProt P41144); test: NVS_GPCR_gOpiateK: NovaScreen (NVS) G Protein-Coupled Receptor Assay for guinea pig Opioid, Kappa 1 Receptor (OpiateK) (AID 2283252);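 note: radioligand displacement from kappa opioid receptor in guinea pig cerebellar membranes; active means reduced radioligand binding relative to DMSO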
# Summary of the method: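 Radioligand competition binding using guinea pig cerebellum membrane fraction; 2 h exposure; filter radiodetection. Single concentration 25 uM (duplicate), follow-up concentration-response for actives.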
# [11] = biological target: bovine Dopamine Receptor (DR), Non-selective Binding, DRD1 (gene 281125) (UniProt Q95136); test: NVS_GPCR_bDR_NonSelective: NovaScreen (NVS) G Protein-Coupled Receptor Assay for bovine Dopamine Receptor (DR), Non-selective Binding (AID 2283241)
# Summary of the method: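 Filter-based radioligand binding with bovine striatal membrane, incubated 1 h; DMSO as negative baseline. Initial duplicate single-point test at 25 uM preceded concentration series for actives.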
# [12] = system: bovine Histamine 1 Receptor (H1), gene 281231; test: NVS_GPCR_bH1: NovaScreen (NVS) G Protein-Coupled Receptor Assay for bovine Histamine 1 Receptor (H1) (AID 2283246)
# Summary of the method: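 Hits from a 25 uM duplicate primary screen were retested in concentration series (top 50 uM); binding measured as scintillation-counted displacement of radioligand from bovine cerebellar membranes after 1 h, normalised to DMSO.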
# [13] = system: guinea pig Muscarinic, Peripheral (Mperiperal) Receptor, Non-selective Binding, gene 100379235; test: NVS_GPCR_gMPeripheral_NonSelective: NovaScreen (NVS) G Protein-Coupled Receptor Assay for guinea pig Muscarinic, Peripheral (Mperiperal) Receptor, Non-selective Binding (AID 2283250)
# Summary of the method: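 Screened in duplicate at 25 uM, hits retested in concentration series to 50 uM max, using bladder membrane radioligand displacement from guinea pig. Filtration and scintillation counting 1 h post-dose, fitted relative to DMSO.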
# [14] = biological target: human Serotonin, 5-Hydroxytryptamine Receptor 5A (5HT5A), HTR5A (gene 3361) (UniProt P47898); test: NVS_GPCR_h5HT5A: NovaScreen (NVS) G Protein-Coupled Receptor Assay for human Serotonin, 5-Hydroxytryptamine Receptor 5A (5HT5A) (AID 2283251)
# Summary of the method: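 Membranes from HEK293 cells, radioligand binding read by filtration and scintillation after 1 h. Single-concentration duplicate testing at 25 uM, then concentration-response for actives; positive-direction fitting relative to DMSO.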
# [15] = biological target: human Serotonin, 5-Hydroxytryptamine Receptor 6 (5HT6), HTR6 (gene 3362) (UniProt P50406); test: NVS_GPCR_h5HT6: NovaScreen (NVS) G Protein-Coupled Receptor Assay for human Serotonin, 5-Hydroxytryptamine Receptor 6 (5HT6) (AID 2283253)
# Summary of the method: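 Filter scintillation counting of radioligand displacement from HEK293-expressed 5HT6, 1 hour post-dose, with loss of signal relative to DMSO. Single 25 uM duplicates first, with concentration series for confirmation.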
# [16] = biological target: rat Catechol-O-Methyl Transferase (COMT), Comt (gene 24267) (UniProt P22734); test: NVS_ENZ_rCOMT: NovaScreen (NVS) Enzymatic Assay for rat Catechol-O-Methyl Transferase (COMT) (AID 2283235)
# Summary of the method: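 Rat dorsal striatum extract served as COMT source; product quantified by HPLC/spectrophotometry, read at 0 h after dosing. Primary single-concentration screen at 25 uM, followed by concentration series to a 50 uM maximum.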
# [17] = NVS_GPCR_bNPY_NonSelective: NovaScreen (NVS) G Protein-Coupled Receptor Assay for bovine Neuropeptide Y (NPY) Receptor, Non-selective Binding (AID 2283245)
# Summary of the method: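 Displacement of radioligand from bovine hippocampal membrane receptors, read by filtration and scintillation counting after 1 hour. Concentration-response to a top of 50 uM followed a 25 uM duplicate primary screen. Loss of signal versus DMSO.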
# [18] = biological target: guinea pig Leukotriene D4 Receptor (LTD4), CYSLTR1 (gene 100135514) (UniProt Q2NNR5); test: NVS_GPCR_gLTD4: NovaScreen (NVS) G Protein-Coupled Receptor Assay for guinea pig Leukotriene D4 Receptor (LTD4) (AID 2283248)
# Summary of the method: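 Guinea pig lung membrane preparation; bound radioligand measured by filter scintillation after 1 h, loss of signal versus DMSO marking displacement. Compounds tested at 25 uM in duplicate, hits retested to max 50 uM.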
# [19] = system: guinea pig Leukotriene B4 Receptor (LTB4), gene 100379538; test: NVS_GPCR_gLTB4: NovaScreen (NVS) G Protein-Coupled Receptor Assay for guinea pig Leukotriene B4 Receptor (LTB4) (AID 2283247)
# Summary of the method: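 Membranes from guinea pig spleen incubated 2 h with radioligand and compound; bound counts measured by filtration and scintillation. Screened first at 25 uM in duplicate, then actives titrated to a 50 uM top concentration relative to DMSO.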
# Sequence of rat Monoamine Oxidase, MAO-B, Central (MAOBC), Maob (gene 25750) (P19643 whole entry, looked up): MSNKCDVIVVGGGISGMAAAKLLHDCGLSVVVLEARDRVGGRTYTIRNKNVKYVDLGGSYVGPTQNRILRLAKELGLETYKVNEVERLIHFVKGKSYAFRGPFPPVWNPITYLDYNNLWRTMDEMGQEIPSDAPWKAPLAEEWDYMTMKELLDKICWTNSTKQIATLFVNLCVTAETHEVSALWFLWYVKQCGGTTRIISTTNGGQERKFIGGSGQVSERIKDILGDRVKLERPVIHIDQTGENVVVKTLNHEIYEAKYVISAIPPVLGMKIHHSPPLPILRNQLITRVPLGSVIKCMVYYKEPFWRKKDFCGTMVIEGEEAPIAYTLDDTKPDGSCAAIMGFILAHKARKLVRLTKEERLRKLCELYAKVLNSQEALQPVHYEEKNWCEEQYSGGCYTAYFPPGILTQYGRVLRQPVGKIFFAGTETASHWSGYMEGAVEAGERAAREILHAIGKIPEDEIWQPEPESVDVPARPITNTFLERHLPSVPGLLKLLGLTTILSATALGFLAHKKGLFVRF
# Sequence of rat Acetylcholinesterase (AChE), Ache (gene 83817) (P37136 whole entry, looked up): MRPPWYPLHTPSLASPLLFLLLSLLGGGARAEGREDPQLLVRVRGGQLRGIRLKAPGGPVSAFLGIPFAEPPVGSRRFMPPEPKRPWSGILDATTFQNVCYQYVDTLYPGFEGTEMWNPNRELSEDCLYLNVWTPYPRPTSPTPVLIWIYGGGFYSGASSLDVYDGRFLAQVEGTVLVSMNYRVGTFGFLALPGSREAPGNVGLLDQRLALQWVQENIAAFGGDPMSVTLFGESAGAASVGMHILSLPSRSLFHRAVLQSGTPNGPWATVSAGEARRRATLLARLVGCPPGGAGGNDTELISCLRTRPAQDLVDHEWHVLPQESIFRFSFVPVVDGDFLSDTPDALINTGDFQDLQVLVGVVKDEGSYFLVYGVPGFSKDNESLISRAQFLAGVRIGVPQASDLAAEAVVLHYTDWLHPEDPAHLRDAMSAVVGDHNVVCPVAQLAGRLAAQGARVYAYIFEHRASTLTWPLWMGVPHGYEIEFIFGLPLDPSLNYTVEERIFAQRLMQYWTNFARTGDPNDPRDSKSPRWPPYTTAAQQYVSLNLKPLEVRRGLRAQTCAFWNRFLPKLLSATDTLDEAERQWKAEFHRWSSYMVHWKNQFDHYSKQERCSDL
# Sequence of human Serotonin, 5-Hydroxytryptamine Receptor 5A (5HT5A), HTR5A (gene 3361) (P47898 whole entry, looked up): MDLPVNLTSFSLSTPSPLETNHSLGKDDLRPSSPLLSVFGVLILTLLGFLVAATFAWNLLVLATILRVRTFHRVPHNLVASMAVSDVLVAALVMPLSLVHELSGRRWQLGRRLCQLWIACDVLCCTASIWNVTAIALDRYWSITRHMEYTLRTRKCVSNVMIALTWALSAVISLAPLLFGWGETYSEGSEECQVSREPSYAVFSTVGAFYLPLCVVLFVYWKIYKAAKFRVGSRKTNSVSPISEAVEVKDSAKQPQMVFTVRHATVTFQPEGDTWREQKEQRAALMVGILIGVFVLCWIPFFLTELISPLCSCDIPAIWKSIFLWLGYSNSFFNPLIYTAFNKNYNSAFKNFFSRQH
# Sequence of bovine Dopamine Receptor (DR), Non-selective Binding, DRD1 (gene 281125) (Q95136 whole entry, looked up): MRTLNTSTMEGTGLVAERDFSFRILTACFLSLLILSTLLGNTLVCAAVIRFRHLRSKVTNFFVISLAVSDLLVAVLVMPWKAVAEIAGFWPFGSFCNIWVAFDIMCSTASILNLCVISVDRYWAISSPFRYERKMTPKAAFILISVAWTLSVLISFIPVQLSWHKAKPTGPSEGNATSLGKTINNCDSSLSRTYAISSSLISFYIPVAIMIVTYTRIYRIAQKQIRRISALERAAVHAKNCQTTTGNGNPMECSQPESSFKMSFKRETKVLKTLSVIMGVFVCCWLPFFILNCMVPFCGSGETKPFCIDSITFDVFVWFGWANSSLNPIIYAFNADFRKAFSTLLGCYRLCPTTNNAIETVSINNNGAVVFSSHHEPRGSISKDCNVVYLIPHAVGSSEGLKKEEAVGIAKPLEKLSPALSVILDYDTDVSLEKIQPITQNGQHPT
# Sequence of human Serotonin, 5-Hydroxytryptamine Receptor 2A (5HT2A), HTR2A (gene 3356) (P28223 whole entry, looked up): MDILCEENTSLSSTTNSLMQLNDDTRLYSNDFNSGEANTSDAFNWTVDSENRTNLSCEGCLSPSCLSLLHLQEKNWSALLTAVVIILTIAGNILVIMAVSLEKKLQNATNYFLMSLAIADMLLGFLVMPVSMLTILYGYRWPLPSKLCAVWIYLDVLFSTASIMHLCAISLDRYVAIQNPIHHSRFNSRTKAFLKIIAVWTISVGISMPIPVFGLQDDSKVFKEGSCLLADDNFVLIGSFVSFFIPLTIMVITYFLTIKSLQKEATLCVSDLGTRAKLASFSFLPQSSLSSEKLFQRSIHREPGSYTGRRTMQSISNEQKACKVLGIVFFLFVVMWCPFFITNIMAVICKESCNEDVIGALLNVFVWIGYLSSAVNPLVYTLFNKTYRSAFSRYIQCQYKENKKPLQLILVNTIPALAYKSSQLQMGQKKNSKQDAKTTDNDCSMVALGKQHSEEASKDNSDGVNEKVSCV
# Sequence of sheep Cyclooxygenase-1 (Cox1), PTGS1 (gene 443551) (P05979 whole entry, looked up): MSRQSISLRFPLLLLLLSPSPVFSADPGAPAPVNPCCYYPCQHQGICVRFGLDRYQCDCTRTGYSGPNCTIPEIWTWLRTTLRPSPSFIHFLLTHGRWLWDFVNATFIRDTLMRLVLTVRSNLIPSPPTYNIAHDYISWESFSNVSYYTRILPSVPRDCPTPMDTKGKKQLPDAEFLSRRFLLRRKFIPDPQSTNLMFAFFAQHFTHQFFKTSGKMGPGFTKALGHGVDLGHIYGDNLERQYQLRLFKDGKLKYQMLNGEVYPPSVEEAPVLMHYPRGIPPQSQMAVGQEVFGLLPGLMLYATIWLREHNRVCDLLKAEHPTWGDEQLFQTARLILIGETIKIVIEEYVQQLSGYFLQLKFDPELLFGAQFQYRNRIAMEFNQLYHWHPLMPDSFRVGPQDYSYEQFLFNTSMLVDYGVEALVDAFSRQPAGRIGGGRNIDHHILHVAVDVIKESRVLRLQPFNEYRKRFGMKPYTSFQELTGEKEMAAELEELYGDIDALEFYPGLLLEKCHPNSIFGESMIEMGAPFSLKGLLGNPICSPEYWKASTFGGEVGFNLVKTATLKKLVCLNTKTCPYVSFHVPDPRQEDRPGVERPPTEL
# Sequence of rat Monoamine Oxidase, MAO-B, Peripheral (MAOBP), Maob (gene 25750) (P19643 whole entry, looked up): as the sequence (P19643 whole entry, looked up) above
# Sequence of rat Constitutive Nitric Oxide Synthase (CNOS), Nos1 (gene 24598) (P29476 whole entry, looked up): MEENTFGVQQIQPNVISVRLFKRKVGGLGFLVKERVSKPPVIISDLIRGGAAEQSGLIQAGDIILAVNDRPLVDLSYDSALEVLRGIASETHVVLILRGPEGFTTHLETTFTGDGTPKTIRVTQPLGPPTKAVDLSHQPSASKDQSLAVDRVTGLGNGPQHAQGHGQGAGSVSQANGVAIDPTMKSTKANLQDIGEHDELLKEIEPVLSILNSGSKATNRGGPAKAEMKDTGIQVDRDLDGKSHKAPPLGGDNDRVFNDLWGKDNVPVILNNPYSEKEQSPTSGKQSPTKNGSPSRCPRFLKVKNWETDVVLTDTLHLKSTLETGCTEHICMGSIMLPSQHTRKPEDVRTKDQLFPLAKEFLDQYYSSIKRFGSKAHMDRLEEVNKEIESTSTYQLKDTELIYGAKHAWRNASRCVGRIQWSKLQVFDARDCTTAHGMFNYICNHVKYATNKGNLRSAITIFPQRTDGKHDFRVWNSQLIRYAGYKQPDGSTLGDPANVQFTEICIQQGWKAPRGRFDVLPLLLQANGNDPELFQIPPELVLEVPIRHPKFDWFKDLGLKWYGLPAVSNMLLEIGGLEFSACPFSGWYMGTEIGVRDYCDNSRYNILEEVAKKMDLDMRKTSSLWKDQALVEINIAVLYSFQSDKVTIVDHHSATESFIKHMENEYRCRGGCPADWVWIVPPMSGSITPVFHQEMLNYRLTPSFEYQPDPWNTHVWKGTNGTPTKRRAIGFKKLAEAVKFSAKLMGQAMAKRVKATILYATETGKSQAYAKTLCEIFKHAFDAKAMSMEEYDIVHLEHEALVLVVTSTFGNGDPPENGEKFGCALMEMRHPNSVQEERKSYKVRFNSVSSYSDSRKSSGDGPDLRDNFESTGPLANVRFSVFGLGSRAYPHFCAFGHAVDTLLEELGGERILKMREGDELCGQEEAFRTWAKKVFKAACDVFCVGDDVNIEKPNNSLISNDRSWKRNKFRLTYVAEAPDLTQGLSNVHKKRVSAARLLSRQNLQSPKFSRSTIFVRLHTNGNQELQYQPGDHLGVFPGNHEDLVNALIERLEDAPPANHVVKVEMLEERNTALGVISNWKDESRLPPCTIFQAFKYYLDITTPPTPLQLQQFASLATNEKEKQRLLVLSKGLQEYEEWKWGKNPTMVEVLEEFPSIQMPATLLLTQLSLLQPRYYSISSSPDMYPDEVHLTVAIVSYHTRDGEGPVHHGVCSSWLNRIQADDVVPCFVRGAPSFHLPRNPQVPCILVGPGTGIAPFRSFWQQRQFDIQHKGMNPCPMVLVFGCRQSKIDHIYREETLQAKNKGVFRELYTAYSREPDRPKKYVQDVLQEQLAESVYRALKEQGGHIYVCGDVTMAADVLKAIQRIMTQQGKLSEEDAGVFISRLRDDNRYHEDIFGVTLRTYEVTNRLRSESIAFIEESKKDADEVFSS
smiles,measurement,setting,value
CN(C)C(=O)Nc1ccc(Cl)cc1,outcome,[1],inactive
same,AC50,[2],25 µM (active)
C=CCc1ccc2c(c1)OCO2,outcome,[3],inactive
c1ccc2c(c1)-c1cccc3cccc-2c13,outcome,[4],inactive
CN(C)c1ccc(C(=O)c2ccc(N(C)C)cc2)cc1,AC50,[5],7.63 µM (active)
same,AC50,[4],25.2 µM (active)
same,AC50,[6],18.6 µM (active)
same,AC50,[2],5.33 µM (active)
Clc1ccccc1Cl,outcome,[4],inactive
O=[N+]([O-])C(Br)(CO)CO,AC50,[7],21.3 µM (active)
same,AC50,[1],35.2 µM (active)
same,AC50,[5],35.6 µM (active)
same,AC50,[8],16.5 µM (active)
same,outcome,[9],inactive
same,AC50,[10],25 µM (active)
CCOC(=O)[C@]1(c2ccccc2)Oc2ccccc2[C@@H]1N,AC50,[1],17.2 µM (active)
same,outcome,[3],inactive
same,AC50,[5],10.2 µM (active)
same,AC50,[11],1.04 µM (active)
same,AC50,[6],2.44 µM (active)
same,AC50,[12],7.49 µM (active)
same,AC50,[9],3.91 µM (active)
same,AC50,[13],13.3 µM (active)
same,AC50,[14],0.659 µM (active)
same,AC50,[15],824 nM (active)
Cc1cccc(N)c1N,outcome,[1],inactive
same,outcome,[4],inactive
CCCCCCCCCCCCCN1CC(C)OC(C)C1 (centres undefined),AC50,[16],20.8 µM (active)
same,outcome,[8],inactive
CCCCCCCCn1sccc1=O,AC50,[7],26 µM (active)
same,outcome,[17],inactive
same,AC50,[14],26 µM (active)
same,AC50,[10],18.2 µM (active)
[Cl-].[Cl-].[Hg+2],AC50,[11],11.6 µM (active)
same,AC50,[17],12 µM (active)
same,AC50,[18],1.4 µM (active)
same,AC50,[14],1.59 µM (active)
O=C(N[C@H](c1ccccc1)[C@@H]1CN2CCC1CC2)c1c(Cl)ccc(C(F)(F)F)c1Cl,AC50,[11],29.1 µM (active)
same,AC50,[9],37.5 µM (active)
O=C(Nc1ccccc1)c1ccccc1I,outcome,[17],inactive
C[C@]12C=CC3=C4CCC(=O)C=C4CC[C@H]3[C@@H]1CC[C@@H]2O,outcome,[12],inactive
same,AC50,[19],2.88 µM (active)
Nc1ccc(Cc2ccc(N)cc2)cc1,AC50,[19],2.83 µM (active)
CC(C)(C)C(O)(CCc1ccc(Cl)cc1)Cn1cncn1 (centres undefined),outcome,[9],inactive
